A short description of assay [1]: Quantitative High-Throughput drug screen in 47 multiple myeloma cell lines against the NCATS MIPE library collection: Delta47_JCRB cell viability assay (AID 1918925; also: nearly all actives have a fitted effect of over 45% in size; also: potency is read from the fitted curve at half-maximal effect). The gist of the method:
(§1)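 CellTiter-Glo luminescence (ATP) after 48 h compound exposure, 37C/5% CO2; 500 cells/well; MIPE 4.0 approved/investigational drugs pinned in; DMSO = 100%, media only = 0% viability.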

A short description of assay [2]: Quantitative High-Throughput drug screen in 47 multiple myeloma cell lines against the NCATS MIPE library collection: EJM_DSMZ cell viability assay (AID 1918926; also: nearly all actives have a fitted effect of over 30% in size; also: potency is read from the fitted curve at half-maximal effect). The gist of the method:
as §1

Assay [3] in a line: Quantitative High-Throughput drug screen in 47 multiple myeloma cell lines against the NCATS MIPE library collection: AMO1_DSMZ cell viability assay (AID 1918927; also: nearly all actives have a fitted effect of over 30% in size; also: potency is read from the fitted curve at half-maximal effect). The gist of the method: as §1
Assay [4] in a line: Quantitative High-Throughput drug screen in 47 multiple myeloma cell lines against the NCATS MIPE library collection: ARP1_JJKsccF8 cell viability assay (AID 1918928; also: nearly all actives have a fitted effect of over 40% in size; also: potency is read from the fitted curve at half-maximal effect). The gist of the method: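 Luminescence from CellTiter-Glo, taken after 5 min at room temperature, reports cellular ATP as viability. Cells (500 per well) had been treated 48 h at 37 °C with MIPE 4.0 compounds, scaled between DMSO and medium-only controls.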

A short description of assay [5]: Quantitative High-Throughput drug screen in 47 multiple myeloma cell lines against the NCATS MIPE library collection: ARD_JJKsccE7 cell viability assay (AID 1918929; also: potency is read from the fitted curve at half-maximal effect). The gist of the method:
as §1

Assay [6] in a line: Quantitative High-Throughput drug screen in 47 multiple myeloma cell lines against the NCATS MIPE library collection: Karpas620_DSMZ cell viability assay (AID 1918959). Also: nearly all actives have a fitted effect of over 30% in size. Also: potency is read from the fitted curve at half-maximal effect. The gist of the method:
(§2)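 Primary qHTS used for cherry-picking: cells at 500/well, library compounds for 48 h (37C, 5% CO2), luminescent ATP assay.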

A short description of assay [7]: Quantitative High-Throughput drug screen in 47 multiple myeloma cell lines against the NCATS MIPE library collection: FR4_PLB cell viability assay (AID 1918924; also: nearly all actives have a fitted effect of over 35% in size). The gist of the method:
as §2

Molecules are shown by their SMILES. Results filed as inconclusive are left out. Activity calls are given as the source filed them. Calls follow the shape of the dose curve; as a rule, active = well fitted cell-killing curve with a large enough effect; inconclusive = small, poorly fitted or top-dose-only effect, or effect the other way; inactive = no such curve, though single readings can be large or run the other way.

With `CC(C)(O)C=CC(=O)[C@](C)(O)[C@H]1[C@H](O)C[C@]2(C)[C@@H]3CC=C4[C@@H](C=C(O)C(=O)C4(C)C)[C@]3(C)C(=O)C[C@@]12C`, the Potency was 0.0166 µM (active) in assay [1]; 0.0083 µM (active) in assay [2]; 0.0418 µM (active) in assay [3]; 0.0662 µM (active) in assay [4]; 0.296 µM (active) in assay [5]; 0.418 µM (active) in assay [6].
Consider `C[C@]12Cc3cn[nH]c3C[C@@H]1CC[C@@H]1[C@H]2CC[C@@]2(C)[C@H]1CC[C@]2(C)O`, for which the Potency entry in assay [5] and in assay [6] was “inactive” in each case.
On to `Cc1nc(-c2ccc(-c3ccc(C(=O)N4CCc5cc6c(cc54)C4(CCN(C)CC4)CO6)cc3)c(C)c2)no1`, for which the Potency entry in assay [7], in assay [2], in assay [3], in assay [4] and in assay [6] was “inactive” each time.
Turning to `CC(=CCCC1=CCC(C2=CC(=O)OC2O)OC1O)CCC1=C(C)CCCC1(C)C` (stereo not given), the Potency result in assay [1], in assay [2], in assay [4], in assay [5] and in assay [6] was “inactive” in each case.
Take `COc1ccc2c(c1)CN(C)CC2c1ccc(Cl)c(Cl)c1` (stereo not given): the Potency in assay [1] is 23.5 µM (active); in assay [2], 18.7 µM (active); in assay [3], 23.5 µM (active); in assay [4], 20.9 µM (active); in assay [5], 10.5 µM (active); in assay [6], 16.6 µM (active).
As to `CC(=Cc1csc(C)n1)[C@@H]1C[C@H]2O[C@@H]2CCC[C@H](C)[C@@H](O)[C@@H](C)C(=O)C(C)(C)[C@@H](O)CC(=O)O1`, the Potency result in assay [1], in assay [2] and in assay [4] was “inactive” in each case. In addition, the Potency in assay [3] was 0.001 µM (active).
As for `C=C1C[C@H]2[C@H]3CCC(=O)[C@@]3(C)CC[C@@H]2[C@@]2(C)C=CC(=O)C=C12`, the Potency was 18.7 µM (active) in assay [3] and 23.5 µM (active) in assay [6].

The values are drawn from PubChem BioAssay (NCATS).
